Screening results (PubChem BioAssay)
The list is not random: actives were taken first. Their share in the collection is about 2.1%.
PABP FP inh: PABP-poly(A) binding inhibition; P11940; PABP-poly(A) RNA binding, fluorescence polarization; inhibition, % at 35 µM; 290,000 tested, 1% active; AID 2014;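 note: calls also rest on retests at 20 µM and on dose response follow-up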
eIF4H inh: inhibitors of RNA binding by human eIF4H; AID 2012; eIF4H fluorescence polarization binding assay; Q15056; inhibition, % at 35 µM; 290,000 tested, 0.94% active;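 note: calls also rest on retests at 20 µM and on dose response follow-up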
PABP1 MLLE inh: inhibitors of microRNA-mediated deadenylation, human PABP1 MLLE binding. P11940. GST-MLLE / FITC-PAM2 fluorescence polarization. inhibition, % at 20 µM. 360,000 tested, 0.36% active. AID 588489; in the data active = inhibition above about 35%, passing the limit was not always enough;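 note: plate controls were DMSO wells with GST-MLLE for no effect and wells lacking GST-MLLE protein for full effect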
NRP1-CendR mod: NRP-1/CendR interaction modulation; O14786; FAM-RPARPAR peptide binding to NRP-1, fluorescence polarization; inhibition, % at 25 µM; 360,000 tested, 0.85% active;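 active = inhibition or corrected inhibition above about 18%, plus a signal ratio from 0.5 to 1.5, limit read from the data, passing the limit was not always enough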
Numbers without * were called inactive; i = inactive; ? = inconclusive; · = no result given; + = active, no number. Unless noted, the rule behind the calls is not given here.

SMILES	PABP FP inh	eIF4H inh	PABP1 MLLE inh	NRP1-CendR mod
O=CN/C=C/c1cc(O)ccc1O	91*	94*	33	-11
O=c1ccsn1Cc1ccccc1	-5	-4	16	28*
COC(=O)C(C)N1C(=O)S/C(=C/c2cc(C)n(-c3ccccn3)c2C)C1=O (stereo unspecified)	75*	83*	-7	0
COC(=O)CCC(=O)OC1(C)C(=O)C=C2C=C(C3CC3)N(CCc3ccccn3)C=C2C1=O (stereo unspecified)	31	66	23	30*
CC1(OC(=O)C2CCCC2)C(=O)C=C2C=C(c3ccsc3)N(C3CC3)C=C2C1=O (stereo unspecified)	38	81	-8	-18
Cc1ccc(/C=C2\C(=O)Nc3ccccc32)o1	1.4*	87*	23	-3
CCCCC(=O)Nc1cccc(C(C)O)c1 (stereo unspecified)	-7	-2	·	·
COc1ccc(O)c(/C=N/c2sc(C)c(C)c2C#N)c1	58*	37	2	-206
O=C(CSc1ccccn1)N/N=C/c1ccccc1[N+](=O)[O-]	120*	+	-5	-12
CCC1CCCCN1C(=O)c1ccc2c(c1)C(=O)N(c1ccc(C)cc1)C2=O (stereo unspecified)	6	-3	2	14
O=C(CSc1nccc(=O)[nH]1)Nc1cccc2ccccc12	9	-8	-11	-2
O=C1/C(=C\c2ccco2)CCC/C1=C\c1ccco1	3	86	-43	16
COc1cc(/C=N/OCC(=O)Nc2ccc(OC(F)F)cc2)ccc1OCc1ccccc1	0	66*	-57	-46
NS(=O)(=O)c1ccc(N=Nc2ccc(=O)[nH]c2O)cc1	71*	90*	-5	22
Cc1[nH]c(-c2ccc(F)cc2)cc1C(=O)N1CCN(c2cccc(Cl)c2)CC1	6	-4	2	-2
CCOC(=O)c1cc(CC)sc1NC(=O)Cc1ccsc1	2	-8	-9	22*
COc1ccc(/C=C/C(=O)N/C(=C\c2ccco2)C(=O)NCCc2nc3ccccc3[nH]2)cc1	-6	-8	-31	-29
CC(=O)Nc1nnc(SCC(=O)NCCOc2ccccc2)s1	51*	+	-115	-3
COc1ccccc1C1CC(=O)Oc2ccc(C(C)(C)C)cc21 (stereo unspecified)	·	·	11	-14
O=C(COC(=O)/C=C/c1ccco1)Nc1ccccc1	6	-2	-10	-7
CC(=O)N1CCc2[nH]c3ccc(C)cc3c2C1	35*	?	17	19
COc1ccccc1OCCNC(=O)CSC(=S)N1CCCC1	·	·	15	-6
O=C(N/N=C/c1ccco1)c1cc(-c2cccs2)[nH]n1	+	60*	-3	-6
CCN1C(=O)[C@@H]2[C@@H](c3ccc(SC4CCCCC4)c(OC)c3)N3CCC[C@@]3(C(=O)OC)[C@@H]2C1=O	·	·	4	-7
Cn1cc(-c2cc(C(=O)O)on2)cn1	1	-11	0	25*
SMILES	PABP FP inh	eIF4H inh	PABP1 MLLE inh	NRP1-CendR mod
c1coc(-c2nnc3sc(Cc4cccs4)nn23)c1	64*	77*	-20	-14
NS(=O)(=O)c1ccc(N=Nc2ccc(O)c3ncccc23)cc1	-10	9	-21	12
COc1ccc(NC(=O)COC(=O)[C@@H]2CCCN2C(=O)c2cccs2)cc1	-7	-10	-7	29*
CCCCC1=CC2=CC(=O)C(C)(OC(=O)CC)C(=O)C2=CN1c1cccc(C#N)c1 (stereo unspecified)	·	·	19	6
Oc1c(Br)cc(Br)cc1C=Nc1cccnc1	31	32	39*	-20
c1ccc(-c2nnc(-c3ccccc3)nn2)cc1	3	2	4	1
Cc1oc(C)c2c(=O)ccc3c(c12)OC(N)=C(C#N)C3c1ccc(F)cc1 (stereo unspecified)	112*	70*	-55	-110
O=C(N=Nc1c(O)[nH]c2ccccc12)c1ccc2c(c1)OCO2	54*	8.5*	-2	-5
CCCCn1c(N)c(N(CCC(C)C)C(=O)c2ccc([N+](=O)[O-])s2)c(=O)[nH]c1=O	·	·	-13	-13
COc1ccc(NC(=O)Nc2cccc(C(F)(F)F)c2)cn1	9	15	19	28*
Cc1cc(C)cc(N2C(=O)CC(Sc3ccccc3C(=O)O)C2=O)c1 (stereo unspecified)	4	-4	41*	-10
CC(C)CCN1C(=O)c2ccc(C(=O)Nc3ccc(O)cc3C(=O)O)cc2C1=O	55*	81*	2	16
CCCC(=O)Nc1cc(-c2nn(C)c(=O)c3ccccc23)ccc1N1CCOCC1	1	0	-4	-1
O=C(/C=C/c1ccc2c(c1)OCO2)NCCCN1CCOCC1	1	4	16	-7
Cc1c(NC(=O)Cn2nc(C(F)(F)F)c3c2CCCC3)c(=O)n(-c2ccccc2)n1C	-6	2	-3	23*
O=C(NCCCN1CCOCC1)c1nn(-c2ccccc2)c(=O)c2ccccc12	·	·	10	-2
Cc1ccc(Cc2c(-c3ccc(F)cc3)nc3c(Cl)cc(C(F)(F)F)cn23)cc1	·	·	14	-7
O=S(=O)(NC(=S)c1ccccc1)c1ccccc1	·	·	46*	-16
COC(=O)CCCC1=CC2=CC(=O)C(C)(OC(=O)c3cccs3)C(=O)C2=CN1C1CC1 (stereo unspecified)	55*	87*	19	15
O=C(O)COc1ccc2c(c1)O/C(=C\c1cccs1)C2=O	5	-6	-6	-18
CN(Cc1ccccc1Br)C(=O)CSc1nnnn1C1CC1	·	·	-13	-1
C1CCN(CCC2CCCCN2)CC1 (stereo unspecified)	·	·	17	0
COc1ccccc1C1CC(c2cccs2)=NN1C(=O)CCC(=O)O (stereo unspecified)	-3	-12	-27	-20
CCOC(=O)N1CCN(C(=O)CNC(=O)c2ccc(Cl)cc2)CC1	2	-8	11	15
COC(=O)N/N=C(C)\C=C\c1ccco1	5	29	9	-4
SMILES	PABP FP inh	eIF4H inh	PABP1 MLLE inh	NRP1-CendR mod
Cc1ccc(/C=C2\SC(=S)N(C3CCS(=O)(=O)C3)C2=O)cc1 (stereo unspecified)	-2	14	23	-8
COc1ccc(NC(=O)c2cc(CN3C(=O)c4ccccc4C3=O)ccc2OC)cn1	4	12	5	-9
COC(=O)c1sccc1NC(=O)Nc1ccc(OC)cc1	-1	-6	-4	-6
C=CCc1ccc(OCCn2nnc3ccccc32)c(OC)c1	5	-11	10	27*
COc1cc(NC(=S)Nc2ccc(N(C)C(C)=O)cc2)cc(OC)c1	-8	1	36*	-6
CC1CC1C(=O)OCC(=O)Nc1ccc2[nH]c(=O)[nH]c2c1 (stereo unspecified)	18*	?	-13	-1
